What all share (conditions): mRNA level, 48 h; actives raise or lower the signal
Read-out in experiment [1]: Cytochrome P450 7A1 (Homo sapiens) (UniProt P22680)
As to the kind of experiment: LTEA_HepaRG_CYP7A1: Life Technologies and Expression Analysis (LTEA) Assay for Cytochrome P450 7A1 (CYP7A1) using HepaRG (AID 2283496). The method in brief: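 HepaRG cells plated 48 h, then switched to serum-free induction medium and exposed in duplicate for 48 h to 8-point half-log series from 100 uM in 0.5% DMSO. CYP7A1 mRNA by qRT-PCR (TaqMan), normalized to ACTB/GAPDH/POLR2A; bidirectional fit versus DMSO.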

Read-out in experiment [2]: Glutathione S-Transferase (GSTA2), GSTA2 (gene 2939)
The experiment can be described thus: LTEA_HepaRG_GSTA2: Life Technologies and Expression Analysis (LTEA) Assay for Glutathione S-Transferase (GSTA2) using HepaRG (AID 2283497). The procedure, abridged: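 Human HepaRG cells, plated 48 h, then exposed in serum-free induction medium for 48 h to eight half-log concentrations up to 100 uM in 0.5% DMSO, duplicate. GSTA2 mRNA by qRT-PCR, normalized to ACTB/GAPDH/POLR2A; bidirectional fit versus DMSO.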

Read-out in experiment [3]: Glutamate-cysteine ligase catalytic (GCLC), GCLC (gene 2729)
As to the kind of experiment: LTEA_HepaRG_GCLC: Life Technologies and Expression Analysis (LTEA) Assay for Glutamate-cysteine ligase catalytic (GCLC) using HepaRG (AID 2283498). The method in brief: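 Differentiated human HepaRG cells, plated 48 h then switched to serum-free induction medium, were exposed in duplicate for 48 h to 8 half-log concentrations topping at 100 uM in 0.5% DMSO. GCLC mRNA was quantified by qRT-PCR against ACTB, GAPDH and POLR2A.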

Read-out in experiment [4]: growth arrest and DNA damage 45 (GADD45G), GADD45G (gene 10912)
As to the kind of experiment: LTEA_HepaRG_GADD45G: Life Technologies and Expression Analysis (LTEA) Assay for growth arrest and DNA damage 45 (GADD45G) using HepaRG (AID 2283499). The procedure, abridged: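 Differentiated human HepaRG cells in serum-free induction medium were exposed for 48 h to 8 half-log concentrations up to 100 uM in 0.5% DMSO, in duplicate. GADD45G mRNA was measured by TaqMan qRT-PCR, normalised to ACTB, GAPDH and POLR2A, and fitted bidirectionally against DMSO.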

Read-out in experiment [5]: Glutamate-cysteine ligase regulatory (GCLM), GCLM (gene 2730)
The experiment can be described thus: LTEA_HepaRG_GCLM: Life Technologies and Expression Analysis (LTEA) Assay for Glutamate-cysteine ligase regulatory (GCLM) using HepaRG (AID 2283500). The procedure, abridged: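 Differentiated HepaRG cells exposed 48 h in serum-free induction medium to eight half-log concentrations up to 100 uM (0.5% DMSO). GCLM mRNA by TaqMan qRT-PCR, normalized to ACTB, GAPDH and POLR2A; bidirectional fit versus DMSO.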

Read-out in experiment [6]: Heat shock 70 kDa protein 1 (HSPA1A), gene 3303
As to the kind of experiment: LTEA_HepaRG_HSPA1A: Life Technologies and Expression Analysis (LTEA) Assay for Heat shock 70 kDa protein 1 (HSPA1A) using HepaRG (AID 2283502). The method in brief: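 Human HepaRG cells in serum-free induction medium were exposed in duplicate for 48 h to 8 half-log concentrations, highest 100 uM, in 0.5% DMSO. HSPA1A mRNA read by TaqMan qRT-PCR, normalized to ACTB, GAPDH, POLR2A, fitted bidirectionally against DMSO.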

Read-out in experiment [7]: Hypoxia-inducible factor 1-alpha (Homo sapiens) (UniProt Q16665)
As to the kind of experiment: LTEA_HepaRG_HIF1A: Life Technologies and Expression Analysis (LTEA) Assay for Hypoxia-inducible factor 1 (HIF1A) Trancription factor using HepaRG (AID 2283503). The procedure, abridged: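 Differentiated HepaRG cells in serum-free induction medium exposed 48 h, in duplicate, to 8-point half-log series from 100 uM in 0.5% DMSO. HIF1A mRNA measured by TaqMan qRT-PCR, normalized to ACTB/GAPDH/POLR2A, fitted bidirectionally versus DMSO.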

Read-out in experiment [8]: 3-Hydroxy-3-Methylglutaryl-CoA Synthase 2 (HMGCS2), HMGCS2 (gene 3158)
As to the kind of experiment: LTEA_HepaRG_HMGCS2: Life Technologies and Expression Analysis (LTEA) Assay for 3-Hydroxy-3-Methylglutaryl-CoA Synthase 2 (HMGCS2) using HepaRG (AID 2283504). The procedure, abridged:
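Differentiated human HepaRG cells were exposed in duplicate for 48 h in serum-free induction medium to eight concentrations (top 100 uM, half-log steps, 0.5% DMSO). HMGCS2 mRNA was quantified by TaqMan qRT-PCR, normalised to ACTB, GAPDH and POLR2A, then fitted bidirectionally against DMSO.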

Read-out in experiment [9]: Insulin Like Growth Factor 1 (IGF1), IGF1 (gene 3479)
The experiment can be described thus: LTEA_HepaRG_IGF1: Life Technologies and Expression Analysis (LTEA) Assay for Insulin Like Growth Factor 1 (IGF1) using HepaRG (AID 2283506). The method in brief: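 Differentiated HepaRG cells in serum-free induction medium, exposed 48 h in duplicate to 8 half-log concentrations up to 100 uM in 0.5% DMSO. IGF1 mRNA by Fluidigm qRT-PCR, normalised to ACTB, GAPDH and POLR2A.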

Read-out in experiment [10]: Intercellular Adhesion Molecule 1 (ICAM1), ICAM1 (gene 3383)
The experiment can be described thus: LTEA_HepaRG_ICAM1: Life Technologies and Expression Analysis (LTEA) Assay for Intercellular Adhesion Molecule 1 (ICAM1) using HepaRG (AID 2283507). The procedure, abridged: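 Differentiated HepaRG cells in serum-free induction medium were exposed in duplicate for 48 h to eight half-log concentrations up to 100 uM in 0.5% DMSO. Transcript levels were measured by qRT-PCR normalized to ACTB, GAPDH and POLR2A; bidirectional fits relative to DMSO.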

Read-out in experiment [11]: Insulin-like growth factor-binding protein 1 (IGFBP1), IGFBP1 (gene 3484)
As to the kind of experiment: LTEA_HepaRG_IGFBP1: Life Technologies and Expression Analysis (LTEA) Assay for Insulin-like growth factor-binding protein 1 (IGFBP1) using HepaRG (AID 2283508). The procedure, abridged: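 Differentiated human HepaRG cells in serum-free induction medium were exposed in duplicate for 48 h to eight concentrations, top 100 uM with half-log dilutions, in 0.5% DMSO. Transcript levels came from qRT-PCR normalised to ACTB, GAPDH and POLR2A, fitted bidirectionally against DMSO.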

Read-out in experiment [12]: Interleukin 6 (IL6), IL6 (gene 3569)
The experiment can be described thus: LTEA_HepaRG_IL6: Life Technologies and Expression Analysis (LTEA) Assay for Interleukin 6 (IL6) using HepaRG (AID 2283509). The method in brief: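 Differentiated human HepaRG cells, plated 48 h then switched to serum-free induction medium, were exposed in duplicate for 48 h to eight half-log concentrations up to 100 uM in 0.5% DMSO. IL6 mRNA measured by qRT-PCR, normalized to ACTB/GAPDH/POLR2A.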

Read-out in experiment [13]: Interleukin 6 Receptor (IL6R), IL6R (gene 3570)
As to the kind of experiment: LTEA_HepaRG_IL6R: Life Technologies and Expression Analysis (LTEA) Assay for Interleukin 6 Receptor (IL6R) using HepaRG (AID 2283510).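 On AC50: TaqMan qRT-PCR signal normalized to ACTB GAPDH and POLR2A housekeeping genes.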 The method in brief:
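Differentiated HepaRG cells, plated 48 h, then exposed in duplicate for 48 h in serum-free induction medium to 8 half-log concentrations (top 100 uM, 0.5% DMSO). IL6R mRNA measured by TaqMan qRT-PCR, normalized to ACTB/GAPDH/POLR2A; bidirectional fit vs DMSO.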

Read-out in experiment [14]: Potassium channel subfamily K member 1 (KCNK1), KCNK1 (gene 3775)
As to the kind of experiment: LTEA_HepaRG_KCNK1: Life Technologies and Expression Analysis (LTEA) Assay for Potassium channel subfamily K member 1 (KCNK1) using HepaRG (AID 2283511). The procedure, abridged: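 Differentiated human HepaRG cells in serum-free induction medium were exposed in duplicate for 48 h to 8 half-log concentrations up to 100 uM in 0.5% DMSO. KCNK1 mRNA was measured by TaqMan qRT-PCR, normalized to ACTB, GAPDH and POLR2A, and fitted bidirectionally versus DMSO.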

Read-out in experiment [15]: Keratin 19 (KRT19), KRT19 (gene 3880)
As to the kind of experiment: LTEA_HepaRG_KRT19: Life Technologies and Expression Analysis (LTEA) Assay for Keratin 19 (KRT19) using HepaRG (AID 2283512). The method in brief:
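Differentiated human HepaRG cells, plated 48 h, were exposed in duplicate for 48 h in serum-free induction medium to eight half-log concentrations up to 100 uM in 0.5% DMSO. KRT19 mRNA was quantified by qRT-PCR, normalized to ACTB, GAPDH and POLR2A, and fitted bidirectionally versus DMSO.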

Read-out in experiment [16]: JUN Transcription Factor, JUN (gene 3725)
As to the kind of experiment: LTEA_HepaRG_JUN: Life Technologies and Expression Analysis (LTEA) Assay for JUN Transcription Factor using HepaRG (AID 2283513). The method in brief:
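HepaRG cells, 48 h post-plating, exposed 48 h in serum-free induction medium to 8-point half-log series (top 100 uM, 0.5% DMSO), duplicate; mRNA by qRT-PCR (TaqMan, Fluidigm), normalized to ACTB/GAPDH/POLR2A; bidirectional fit vs DMSO.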

Read-out in experiment [17]: Lipase C (LIPC), LIPC (gene 3990)
The experiment can be described thus: LTEA_HepaRG_LIPC: Life Technologies and Expression Analysis (LTEA) Assay for Lipase C (LIPC) using HepaRG (AID 2283514). The method in brief: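 Differentiated human HepaRG cells in serum-free induction medium were exposed in duplicate for 48 h to eight concentrations (top 100 uM, half-log steps, 0.5% DMSO). LIPC mRNA was quantified by TaqMan qRT-PCR, normalized to ACTB, GAPDH and POLR2A, with bidirectional fitting versus DMSO.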

Read-out in experiment [18]: Lipoprotein lipase (LPL), LPL (gene 4023)
As to the kind of experiment: LTEA_HepaRG_LPL: Life Technologies and Expression Analysis (LTEA) Assay for Lipoprotein lipase (LPL) using HepaRG (AID 2283515). The method in brief:
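Differentiated human HepaRG cells in serum-free induction medium were exposed in duplicate for 48 h to eight half-log concentrations (top 100 uM) in 0.5% DMSO. LPL mRNA was quantified by TaqMan qRT-PCR, normalized to ACTB, GAPDH and POLR2A.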

Read-out in a further experiment: HGF (gene 3082)
The experiment can be described thus: LTEA_HepaRG_HGF: Life Technologies and Expression Analysis (LTEA) Assay for Hepatocyte Growth Facto (HGF) using HepaRG (AID 2283505). The method in brief: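 Differentiated human HepaRG cells in serum-free induction medium were exposed in duplicate for 48 h to eight concentrations (top 100 uM, half-log steps, 0.5% DMSO). HGF mRNA was quantified by qRT-PCR, normalized to ACTB, GAPDH and POLR2A.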

Each structure is given as a SMILES string. Activity calls are given as the source filed them. How the source made its calls: active means hit-call score of the fitted dose curve at least 0.9, where 1 is the maximum; inactive means score below 0.9.

The results in this text go back to PubChem BioAssay (EPA / NIEHS).

Hypoxia-inducible factor 1-alpha (Homo sapiens), sequence (Q16665 whole entry, looked up): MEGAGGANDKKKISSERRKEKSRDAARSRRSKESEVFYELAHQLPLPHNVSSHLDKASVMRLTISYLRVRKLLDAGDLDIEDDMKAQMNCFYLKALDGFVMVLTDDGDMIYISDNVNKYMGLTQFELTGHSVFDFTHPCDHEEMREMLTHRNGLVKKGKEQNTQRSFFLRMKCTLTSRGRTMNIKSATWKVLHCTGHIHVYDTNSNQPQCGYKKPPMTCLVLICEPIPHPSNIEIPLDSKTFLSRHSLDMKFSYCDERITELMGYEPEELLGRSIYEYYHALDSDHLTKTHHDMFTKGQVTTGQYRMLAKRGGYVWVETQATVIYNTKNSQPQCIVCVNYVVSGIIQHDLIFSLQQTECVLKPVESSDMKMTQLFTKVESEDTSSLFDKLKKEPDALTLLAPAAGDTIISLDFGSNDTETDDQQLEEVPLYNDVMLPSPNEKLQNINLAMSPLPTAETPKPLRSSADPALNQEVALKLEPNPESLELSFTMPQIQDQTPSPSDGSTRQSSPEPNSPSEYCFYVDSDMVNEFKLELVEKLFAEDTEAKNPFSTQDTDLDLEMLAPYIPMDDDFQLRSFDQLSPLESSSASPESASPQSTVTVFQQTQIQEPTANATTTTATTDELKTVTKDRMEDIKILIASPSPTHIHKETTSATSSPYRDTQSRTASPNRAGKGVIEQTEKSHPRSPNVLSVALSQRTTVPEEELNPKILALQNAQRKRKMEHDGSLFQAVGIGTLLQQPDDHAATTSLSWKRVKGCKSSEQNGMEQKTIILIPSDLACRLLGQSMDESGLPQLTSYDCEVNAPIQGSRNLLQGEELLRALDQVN

With `CCOP(=O)(SC(C)CC)N1CCSC1=O` (stereo not drawn), the AC50 (in general, the concentration at which the activity in the assay is half-maximal) in experiment [1] is 32.3 µM (active); in experiment [8], 21.3 µM (active); in [9], 21 µM (active); in experiment [17], 25.6 µM (active). The result in experiment [2], in experiment [3], in experiment [4], in experiment [5], in [6] and in experiment [7] was inactive. In addition, the result in [10], in [11], in experiment [12], in [13], in experiment [14] and in [15] was inactive. For the same compound, the compound was called inactive in experiment [16] and in [18].

As to `Cc1cc(C2CC2)nc(Nc2ccccc2)n1`, the result in experiment [1], in experiment [2], in [5], in [6], in experiment [7] and in [8] was inactive. Moreover, the call (with HGF (gene 3082); in experiment [9]; in experiment [10]; in [11]; in experiment [12]; in [14]) was inactive. Also, the result in [16], in experiment [17] and in experiment [18] was inactive. Further, the AC50 is 29.7 µM (active) in experiment [4], 50 µM (active) in experiment [13] and 22.9 µM (active) in [15].

As for `CCCCN(CC)c1c([N+](=O)[O-])cc(C(F)(F)F)cc1[N+](=O)[O-]`, the compound was classed as inactive in [1], in experiment [2], in experiment [4], in experiment [5], in [6] and in experiment [7]. For the same compound, the call (in experiment [8]; with HGF (gene 3082); in experiment [9]; in experiment [10]; in [11]; in experiment [12]) was inactive. Besides, the compound was classed as inactive in experiment [13], in [14], in experiment [15], in experiment [16] and in experiment [18].
